# Results filed as inconclusive are left out. Active and inactive are the calls of the source. Unless noted, calls come from the whole dose curve; as a rule, active = well fitted curve in either direction with a large enough effect (not every such curve was filed as active); inconclusive = small, poorly fitted or top-dose-only effect, or another doubt; inactive = flat fitted curve, though single readings scatter.
# How the values were obtained:
# [1] = target: Lysosomal acid glucosylceramidase (Homo sapiens) (UniProt P04062); experiment: Glucocerebrosidase-p2 (AID 348; in the data active = potency below about 10 µM; note: potency is the fitted concentration of half-maximal effect); settings: purified GBA, blue fluorogenic substrate, 40 min
# Lysosomal acid glucosylceramidase (Homo sapiens), sequence (P04062 whole entry, looked up): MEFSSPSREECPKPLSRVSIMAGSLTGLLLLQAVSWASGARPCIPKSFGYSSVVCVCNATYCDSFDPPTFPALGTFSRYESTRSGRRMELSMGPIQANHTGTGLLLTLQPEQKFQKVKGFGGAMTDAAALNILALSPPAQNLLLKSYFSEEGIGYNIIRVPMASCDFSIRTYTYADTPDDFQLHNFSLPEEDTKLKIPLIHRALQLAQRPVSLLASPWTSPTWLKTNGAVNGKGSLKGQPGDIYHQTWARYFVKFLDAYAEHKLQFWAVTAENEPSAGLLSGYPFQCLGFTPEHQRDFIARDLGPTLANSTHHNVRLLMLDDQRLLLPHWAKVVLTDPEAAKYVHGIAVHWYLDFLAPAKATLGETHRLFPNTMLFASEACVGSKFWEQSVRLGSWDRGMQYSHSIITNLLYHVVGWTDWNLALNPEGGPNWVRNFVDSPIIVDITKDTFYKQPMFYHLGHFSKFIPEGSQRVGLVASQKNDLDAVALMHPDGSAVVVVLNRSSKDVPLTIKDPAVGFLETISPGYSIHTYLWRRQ
# Outline: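 Compounds titrated from 0.6 nM upwards against 0.2 nM enzyme in pH 5.9 citric acid/KH2PO4, taurocholate, tween-20; blue fluorogenic substrate 80 uM, 40 min room temperature, stopped and read Ex 365/Em 440 for AC50.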
# [2] = AP1 Signaling Pathway (AID 357); settings: ME-180 AP-1-bla reporter, EGF-induced, beta-lactamase ratio, 5 h; at 7.69 µM (top of the series) unless noted; note: % is set by controls: 0 for no effect and ±100 for the full control effect
# Outline: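 ME-180 cells with beta-lactamase reporter under AP-1 response element, stimulated with EC50 EGF; compounds tested in titration series, 5 h at 37 °C. CCF4 substrate added 2.5 h at room temperature; 460/530 nm emission ratio gave %activity and AC50.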
# [3] = target: Cytochrome P450 1A2 (Homo sapiens) (UniProt P05177); experiment: p450-cyp1a2 (AID 410; calls by dose curve; note: potency is the fitted concentration of half-maximal effect;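 for activity change, negative = inhibition: -100% = full effect of reference inhibitor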); settings: recombinant CYP1A2, luciferin-ME demethylation, luminescence; series mostly up to 57 µM
# Cytochrome P450 1A2 (Homo sapiens), sequence (P05177 whole entry, looked up): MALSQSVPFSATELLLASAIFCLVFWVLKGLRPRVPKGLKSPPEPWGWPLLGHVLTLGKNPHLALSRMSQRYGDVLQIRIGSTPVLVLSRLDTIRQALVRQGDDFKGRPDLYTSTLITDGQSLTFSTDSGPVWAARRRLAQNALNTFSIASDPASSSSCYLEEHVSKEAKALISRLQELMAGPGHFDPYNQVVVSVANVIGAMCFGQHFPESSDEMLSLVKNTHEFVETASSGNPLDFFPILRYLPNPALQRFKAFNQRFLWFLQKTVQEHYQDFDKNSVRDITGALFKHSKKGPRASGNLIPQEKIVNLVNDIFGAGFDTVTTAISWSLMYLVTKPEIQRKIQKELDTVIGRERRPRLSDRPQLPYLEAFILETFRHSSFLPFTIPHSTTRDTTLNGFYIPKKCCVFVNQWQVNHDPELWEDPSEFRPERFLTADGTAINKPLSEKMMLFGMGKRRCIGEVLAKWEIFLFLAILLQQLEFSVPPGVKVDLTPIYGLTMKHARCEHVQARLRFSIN
# Outline: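 Luminescent readout of luciferin formed from Luciferin-ME by human CYP1A2; data normalized against complete inhibition by 57 uM furafylline. Enzyme 20nM, substrate 100uM at Km, 100mM KPO4 buffer, 60 min reaction at room temperature.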
# [4] = NFAT Signaling Pathway (AID 444); settings: Jurkat NFAT-bla M1, carbachol, beta-lactamase ratio, 5 h; at 7.69 µM (top of the series) unless noted;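 note: carbachol stimulus at about its EC50 of 1 µM final; % is set by controls: 0 for no effect and ±100 for the full control effect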
# Outline: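 Jurkat cells carrying an NFAT-driven β-lactamase reporter and co-transfected muscarinic M1 receptor were treated with compound plus carbachol (1 uM final, an EC50 level) for 5 h at 37 °C. CCF4 loading followed for 1 h at RT; 460/530 nm ratio gave %activity.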
# [5] = Stat Signaling Pathway (AID 446); settings: ME-180 SIE beta-lactamase reporter, IL-6 stimulated, 5 h; at 7.69 µM (top of the series) unless noted;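 note: ME-180 cervical cancer cells given 40 pM IL-6 alongside compound; SIE-controlled beta-lactamase reporter measured as 460/530 nm FRET emission ratio; % is set by controls: 0 for no effect and ±100 for the full control effect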
# Outline: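 Screening format detects activators and inhibitors alike: ME-180 SIE-bla cells stimulated at 40 pM IL-6 for 5 hrs with compound, then dual-emission beta-lactamase read at 405 nm excitation.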
# [6] = target: Glucocorticoid receptor (Homo sapiens) (UniProt P04150); experiment: GR-GFP Redistribution (AID 450;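 active = compounds whose dose series gives a full or clear partial fitted curve of increased nuclear translocation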; note: potency is the fitted concentration of half-maximal effect); settings: U2OS GR-GFP nuclear translocation, laser cytometry, 2 h
# Glucocorticoid receptor (Homo sapiens), sequence (P04150 whole entry, looked up, the tested form may be a part): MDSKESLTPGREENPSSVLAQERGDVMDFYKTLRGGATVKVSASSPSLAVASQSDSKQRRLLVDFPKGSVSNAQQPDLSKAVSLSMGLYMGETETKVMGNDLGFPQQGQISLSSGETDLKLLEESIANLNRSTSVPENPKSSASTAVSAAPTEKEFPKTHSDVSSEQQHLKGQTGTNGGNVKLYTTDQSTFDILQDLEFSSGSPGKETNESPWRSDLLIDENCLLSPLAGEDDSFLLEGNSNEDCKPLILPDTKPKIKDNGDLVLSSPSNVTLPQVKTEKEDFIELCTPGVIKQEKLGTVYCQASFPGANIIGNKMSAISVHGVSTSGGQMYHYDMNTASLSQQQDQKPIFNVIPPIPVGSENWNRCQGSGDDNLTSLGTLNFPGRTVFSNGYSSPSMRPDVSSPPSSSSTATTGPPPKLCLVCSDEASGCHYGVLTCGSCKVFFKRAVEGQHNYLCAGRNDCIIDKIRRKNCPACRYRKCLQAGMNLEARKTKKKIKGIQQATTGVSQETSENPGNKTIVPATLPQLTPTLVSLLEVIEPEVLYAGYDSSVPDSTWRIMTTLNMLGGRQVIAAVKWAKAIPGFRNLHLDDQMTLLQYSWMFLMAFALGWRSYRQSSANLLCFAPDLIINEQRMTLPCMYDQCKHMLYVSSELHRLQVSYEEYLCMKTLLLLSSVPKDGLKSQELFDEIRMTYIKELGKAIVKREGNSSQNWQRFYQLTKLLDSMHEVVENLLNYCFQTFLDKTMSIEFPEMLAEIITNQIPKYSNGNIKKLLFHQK
# [7] = target: Glucocorticoid receptor (Homo sapiens) (UniProt P04150); experiment: GR-EFC Redistribution (AID 451; calls by dose curve; note: potency is the fitted concentration of half-maximal effect); settings: CHO-K1 GR-EFC translocation, beta-gal luminescence, 2 h
# Outline: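 CHO-K1 cells stably expressing nuclear-localized β-gal enzyme acceptor and GR fused C-terminally to the enzyme donor fragment; ligand-driven nuclear translocation restores β-gal by complementation. Compounds titrated up to 46 uM final, 2 h at 37 °C; luminescence read.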
# [8] = target: Mitogen-activated protein kinase 10 (Mus musculus) (UniProt Q61831); experiment: JNK3 AlphaScreen Assay (AID 530); settings: JNK3 lysate, c-Jun phosphorylation; series mostly up to 57.1 µM;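 note: kinase came from lysate of stimulated human HepG2 cells; signal reports phosphorylation of biotinylated GST-cJun 1-79 at Ser73 with 10 µM ATP; % is set by controls: 0 for no effect and ±100 for the full control effect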
# Outline: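 Inhibitors reduce antibody binding to phosphorylated biotin-cJun, lowering AlphaScreen luminescence. Lysates from HepG2 cells pre-activated by IL-1beta plus TNF-alpha supplied JNK3; compounds were titrated.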
# [9] = target: Cytochrome P450 2C9 (Homo sapiens) (UniProt P11712); experiment: qHTS Assay for Inhibitors and Substrates of Cytochrome P450 2C9 (AID 883; active = well fitted curve in the direction sought with a large enough effect; an effect the other way counts as inactive or inconclusive; note: % is set by controls: 0 for no effect and ±100 for the full control effect; nearly all actives have a fitted effect of over 60% in size); settings: recombinant CYP2C9, luciferin-H luminescence, 60 min; series mostly up to 57.1 µM
# Cytochrome P450 2C9 (Homo sapiens), sequence (P11712 whole entry, looked up): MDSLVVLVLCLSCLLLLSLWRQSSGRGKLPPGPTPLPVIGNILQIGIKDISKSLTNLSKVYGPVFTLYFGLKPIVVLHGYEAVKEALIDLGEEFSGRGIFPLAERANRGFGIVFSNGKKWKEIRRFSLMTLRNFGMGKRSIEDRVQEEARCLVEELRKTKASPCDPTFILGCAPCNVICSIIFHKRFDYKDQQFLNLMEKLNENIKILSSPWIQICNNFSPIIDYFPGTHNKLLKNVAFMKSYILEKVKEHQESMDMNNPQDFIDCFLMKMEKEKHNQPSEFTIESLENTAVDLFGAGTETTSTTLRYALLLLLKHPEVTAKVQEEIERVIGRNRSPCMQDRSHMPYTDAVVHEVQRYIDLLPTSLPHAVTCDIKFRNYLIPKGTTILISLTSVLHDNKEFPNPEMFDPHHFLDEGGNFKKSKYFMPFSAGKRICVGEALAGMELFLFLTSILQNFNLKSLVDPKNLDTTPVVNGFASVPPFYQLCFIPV
# Outline: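 Human CYP2C9 (10nM) hydroxylated Luciferin-H (100uM, at its KM) to luciferin in 25mM KPO4. Compound was preincubated 10 min at 37C, then NADPH regeneration started a 60 min reaction at 37C. Luminescence was read after detection reagent, normalized to 57uM sulphaphenazole.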
# [10] = qHTS Assay for Lipid Storage Modulators (AID 1519; calls by dose curve); settings: Drosophila S3 cells, BODIPY lipid droplet/cell ratio, laser cytometry, cells loaded with oleic acid; for activity change, negative = inhibition: at 57.5 µM (top of the series)
# Outline: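 Cells seeded at 5,000 per well were treated with compounds over a concentration series and loaded with oleic acid (400 uM, as added). Lipid droplet fluorescence (488 nm excitation, 500-530 nm channel) was read by laser-scanning cytometry and normalized to 20 uM Triacsin C.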
# [11] = Primary qHTS for small molecule stabilizers of the endoplasmic reticulum resident proteome: Secreted ER Calcium Modulated Protein (SERCaMP) assay (AID 1508630; active = well fitted curve in the direction sought with a large enough effect; an effect the other way counts as inactive or inconclusive; note: % is set by controls: 0 for no effect and ±100 for the full control effect); settings: SH-SY5Y GLuc-SERCaMP (Gaussia luciferase released on ER calcium loss) secretion, thapsigargin, luminescence; series mostly up to 38.4 µM
# Outline: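 GLuc-SERCaMP-expressing SH-SY5Y cells, pretreated 16 h with compound, are challenged with thapsigargin to empty ER calcium stores; after 4 h, coelenterazine is added directly to the medium and luminescence is imaged.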
# [12] = target: 3',5'-cyclic-AMP phosphodiesterase 4B (Homo sapiens) (UniProt Q07343); experiment: qHTS Assay for Inhibitors of PDE-IV (AID 607; active = well fitted activation curve with a large enough effect in the main read-out, with a control signal flat, not every such curve was filed as active; note: % of control where 0% means no effect); settings: HEK293 ACTOne CNG channel cells, membrane potential fluorescence; series mostly up to 22.9 µM
# 3',5'-cyclic-AMP phosphodiesterase 4B (Homo sapiens), sequence (Q07343 whole entry, looked up): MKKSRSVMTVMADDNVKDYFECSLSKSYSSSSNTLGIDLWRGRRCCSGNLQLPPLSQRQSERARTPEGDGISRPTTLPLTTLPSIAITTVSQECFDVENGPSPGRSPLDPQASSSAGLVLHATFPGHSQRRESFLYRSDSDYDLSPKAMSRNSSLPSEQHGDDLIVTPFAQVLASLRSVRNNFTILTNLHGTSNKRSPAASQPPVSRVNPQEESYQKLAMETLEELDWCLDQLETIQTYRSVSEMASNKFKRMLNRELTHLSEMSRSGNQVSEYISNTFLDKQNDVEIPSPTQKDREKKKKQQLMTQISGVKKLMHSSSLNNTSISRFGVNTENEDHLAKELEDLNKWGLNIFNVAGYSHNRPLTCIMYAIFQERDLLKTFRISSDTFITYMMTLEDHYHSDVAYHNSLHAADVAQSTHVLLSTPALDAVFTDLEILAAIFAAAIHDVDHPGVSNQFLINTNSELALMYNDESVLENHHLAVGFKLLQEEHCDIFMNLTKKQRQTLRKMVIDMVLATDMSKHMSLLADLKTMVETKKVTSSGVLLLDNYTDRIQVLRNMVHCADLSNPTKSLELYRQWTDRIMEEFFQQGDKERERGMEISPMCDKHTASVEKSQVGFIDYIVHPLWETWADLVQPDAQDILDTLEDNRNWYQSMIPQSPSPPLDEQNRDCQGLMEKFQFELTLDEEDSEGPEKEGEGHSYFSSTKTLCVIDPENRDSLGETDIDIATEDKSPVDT
# Outline: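 The readout is membrane depolarisation from a cAMP-sensing CNG channel, detected with a potential dye at ex 535/em 590. Cells were HEK293-derived (endogenous PDE-IV) at 1000 cells/well, titrated up to 22.9 uM final.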
# [13] = Confirmation and Secondary Assay for Modulators of Hemoglobin Beta Chain Splicing at IVS2 654 locus (AID 910; active = well fitted curve in the direction sought with a large enough effect; an effect the other way counts as inactive or inconclusive;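 note: per-well total GFP intensity by laser scanning cytometry after 2-day treatment; % of control where 0% means no effect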); settings: HeLa EGFP-654 splicing reporter, GFP fluorescence, 48 h; series mostly up to 38.3 µM
# Outline: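 HeLa cells stably carrying EGFP interrupted by mutant beta-globin IVS2-654 intron (CMV-driven) were treated with compound for 2 days at 37C; corrected splicing was scored as total peak GFP intensity per well (488 nm excitation, 500-520 nm emission).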
# [14] = Confirmation and Secondary Assay for Modulators of Hemoglobin Beta Chain Splicing at IVS2 705 locus (AID 930; active = well fitted curve in the direction sought with a large enough effect; an effect the other way counts as inactive or inconclusive;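 note: HeLa cells stably expressing the EGFP-705 splicing reporter; GFP fluorescence per well restored by corrected splicing of the IVS2-705 intron in EGFP; % of control where 0% means no effect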); settings: HeLa EGFP-705 splicing reporter, GFP fluorescence, 48 h; series mostly up to 38.3 µM
# Outline: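 Assay measures total GFP intensity per well in HeLa EGFP-705 cells after 2 days with compound; mis-splicing normally truncates EGFP, so fluorescence indicates corrected splicing.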
# [15] = target: Cytochrome P450 3A4 (Homo sapiens) (UniProt P08684); experiment: qHTS Assay for Activators of Cytochrome P450 3A4 (AID 885; active = well fitted curve in the direction sought with a large enough effect; an effect the other way counts as inactive or inconclusive; note: nearly all actives have a fitted effect of over 65% in size); settings: recombinant CYP3A4, Luciferin-PPXE luminescence, 60 min; series mostly up to 57.1 µM
# Cytochrome P450 3A4 (Homo sapiens), sequence (P08684 whole entry, looked up): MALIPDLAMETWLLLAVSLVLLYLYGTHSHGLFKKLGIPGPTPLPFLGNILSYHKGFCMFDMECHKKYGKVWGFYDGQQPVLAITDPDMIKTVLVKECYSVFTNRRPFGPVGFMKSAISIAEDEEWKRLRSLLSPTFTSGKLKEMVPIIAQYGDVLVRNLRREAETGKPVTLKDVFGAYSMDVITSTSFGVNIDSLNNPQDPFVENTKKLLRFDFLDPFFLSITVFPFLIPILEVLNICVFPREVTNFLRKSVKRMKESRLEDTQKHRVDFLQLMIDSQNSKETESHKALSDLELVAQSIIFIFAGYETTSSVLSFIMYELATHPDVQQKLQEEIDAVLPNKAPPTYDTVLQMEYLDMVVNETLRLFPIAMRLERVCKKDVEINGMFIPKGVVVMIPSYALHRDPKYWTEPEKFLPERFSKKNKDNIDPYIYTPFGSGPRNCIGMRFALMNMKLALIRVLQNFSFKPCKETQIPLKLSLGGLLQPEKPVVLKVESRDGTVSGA
# Outline: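 Steps: enzyme/substrate mix dispensed; compound added, 10 min RT; NADPH regeneration solution added, 60 min RT; luciferin detection buffer stops reaction; 20 min later luminescence measured.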
# [16] = target: Ubiquitin carboxyl-terminal hydrolase 1 (Homo sapiens) (UniProt O94782); experiment: Inhibitors of USP1/UAF1: Pilot qHTS (AID 504865; active = well fitted curve in the direction sought with a large enough effect; an effect the other way counts as inactive or inconclusive;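 note: rhodamine fluorescence freed from ubiquitin-rhodamine substrate followed over time; top concentration of the series differs between compounds; % is set by controls: 0 for no effect and ±100 for the full control effect; nearly all actives have a fitted effect of over 35% in size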); settings: purified USP1/UAF1, Ub-rhodamine cleavage fluorescence; series mostly up to 54.9 µM
# Ubiquitin carboxyl-terminal hydrolase 1 (Homo sapiens), sequence (O94782 whole entry, looked up): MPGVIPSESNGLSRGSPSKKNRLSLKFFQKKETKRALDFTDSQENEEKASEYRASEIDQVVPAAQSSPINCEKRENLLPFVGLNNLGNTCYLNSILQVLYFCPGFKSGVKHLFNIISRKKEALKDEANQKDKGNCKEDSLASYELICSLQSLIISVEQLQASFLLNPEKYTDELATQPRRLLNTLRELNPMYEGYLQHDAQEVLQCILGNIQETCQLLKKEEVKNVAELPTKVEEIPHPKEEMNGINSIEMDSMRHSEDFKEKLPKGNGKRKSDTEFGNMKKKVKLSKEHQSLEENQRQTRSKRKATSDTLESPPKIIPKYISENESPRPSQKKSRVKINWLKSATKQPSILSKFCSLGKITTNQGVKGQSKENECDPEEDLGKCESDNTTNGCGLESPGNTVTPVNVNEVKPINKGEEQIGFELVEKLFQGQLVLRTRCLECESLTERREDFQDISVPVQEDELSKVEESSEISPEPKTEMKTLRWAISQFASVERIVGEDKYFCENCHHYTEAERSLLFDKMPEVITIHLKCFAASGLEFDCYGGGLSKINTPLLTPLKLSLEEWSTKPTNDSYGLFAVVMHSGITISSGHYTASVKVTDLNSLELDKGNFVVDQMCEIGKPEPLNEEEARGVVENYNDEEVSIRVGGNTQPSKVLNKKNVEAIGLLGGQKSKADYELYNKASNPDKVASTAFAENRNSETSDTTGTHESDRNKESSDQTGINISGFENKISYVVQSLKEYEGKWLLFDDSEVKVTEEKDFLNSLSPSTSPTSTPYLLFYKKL
# Outline: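 USP1/UAF1 complex at 1 nM preincubated 15 min at room temperature with compound, then Ub-Rho substrate added at 150 nM final. Fluorescence (480/540 nm) read kinetically in 50 mM HEPES pH 7.8, 0.5 mM EDTA, 1 mM TCEP, 0.1 mg/ml BSA, 0.01% Tween-20.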
# [17] = qHTS Assay for Identification of Small Molecule Agonists for Hypoxia Response Element Signaling Pathway (AID 914; active = well fitted activation curve with a large enough effect in the signal ratio, with a control signal flat, not every such curve was filed as active; the % refers to the signal ratio; note: % of control where 0% means no effect); settings: ME-180 (cervical carcinoma) HRE-bla reporter, beta-lactamase ratio, CoCl2, 17 h; activation: stronger effect = higher value
# Outline: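 Compounds in a titration series were added to ME-180 reporter cells alongside an EC50 level of CoCl2. After 17 hours, beta-lactamase activity was read as the 460nm/530nm emission ratio of CCF4, giving AC50 values.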
# [18] = measured here: cell count channel max response
# [19] = measured here: lipid channel max response
Structure (SMILES),Potency [1],"activity change, negative = inhibition [2]",Potency [3],"activity change, negative = inhibition [4]","activity, negative = inhibition [5]",Potency [6],Potency [7],outcome [8],Potency [9],"activity change, negative = inhibition [10]","max response [10, 18] [%]","max response [10, 19] [%]",Potency [11],Potency [12],outcome [13],outcome [14],Potency [15],Potency [16],activation [17]
CN(C)c1ncc2ncc(=O)n(CCC#N)c2n1,> 11.4 µM (inactive),-12.7% (inactive),12.6 µM (active),3.55% (inactive),-2.2% (inactive),> 9.22 µM (inactive),> 46 µM (inactive),inactive,inactive,2.4% (inactive),25.3,29.8,inactive,–,–,–,–,–,–
CN1CCN(c2cc(-c3ccc(N(C)C)cc3)ncn2)CC1,> 11.4 µM (inactive),-7.42% (inactive),2.51 µM (active),-7.21% (inactive),2.2% (inactive),> 46 µM (inactive),> 46 µM (inactive),inactive,–,8.21% (inactive),7.68,16.4,inactive,inactive,inactive,inactive,–,–,–
Cc1cccc(CNc2ccnc(-c3ccoc3)n2)c1,> 11.4 µM (inactive),0.94% (inactive),2 µM (active),0.371% (inactive),6.16% (inactive),> 46 µM (inactive),> 46 µM (inactive),inactive,–,6.91% (inactive),1.7,4.61,inactive,inactive,inactive,inactive,inactive,–,–
Cc1nc2cnc(Oc3cccc(Cl)c3)nc2n(CCC#N)c1=O,> 11.4 µM (inactive),-16% (inactive),15.8 µM (active),1.8% (inactive),-7.79% (inactive),> 9.22 µM (inactive),> 46 µM (inactive),inactive,–,3.95% (inactive),19.7,26.1,inactive,inactive,–,–,inactive,–,–
O=C(O)C1CCN(c2ncnc3ccc(-c4ccccc4C(F)(F)F)cc23)CC1,> 11.4 µM (inactive),-20.1% (inactive),inactive,6.97% (inactive),-9.2% (inactive),> 46 µM (inactive),> 46 µM (inactive),inactive,–,4.82% (inactive),14.4,20.7,inactive,–,inactive,inactive,inactive,inactive,–
CN(C)Cc1ccccc1-c1nc(NCc2ccccc2)c2ccccc2n1,> 11.4 µM (inactive),15.5% (inactive),1.26 µM (active),-17.2% (inactive),4.49% (inactive),> 46 µM (inactive),> 46 µM (inactive),inactive,–,5.53% (inactive),1.11,6.16,inactive,–,inactive,inactive,inactive,inactive,–
COc1ncc2nc(-c3cccc(C#N)c3)c(=O)n(CCC#N)c2n1,> 11.4 µM (inactive),-2.26% (inactive),20 µM (active),-6.7% (inactive),-3.36% (inactive),> 9.22 µM (inactive),> 46 µM (inactive),inactive,–,3.8% (inactive),14.2,20.3,inactive,inactive,–,–,inactive,–,-3.76% (inactive)

# — PubChem BioAssay (NCATS)
